# Records with an inconclusive call do not appear. Activity calls are given as the source filed them. Rule for the calls: active = hit-call score of the fitted dose curve at least 0.9, where 1 is the maximum; inconclusive = response in the unintended direction; inactive = score below 0.9.
# Key:
# [1] = target: human Protein Tyrosine Phosphatase Receptor Type F (PTPRF), PTPRF (gene 5792) (UniProt P10586); assay: NVS_ENZ_hPTPRF: NovaScreen (NVS) Enzymatic Assay for human Protein Tyrosine Phosphatase Receptor Type F (PTPRF) (AID 2283213)
# human Protein Tyrosine Phosphatase Receptor Type F (PTPRF), PTPRF (gene 5792), sequence (P10586 whole entry, looked up): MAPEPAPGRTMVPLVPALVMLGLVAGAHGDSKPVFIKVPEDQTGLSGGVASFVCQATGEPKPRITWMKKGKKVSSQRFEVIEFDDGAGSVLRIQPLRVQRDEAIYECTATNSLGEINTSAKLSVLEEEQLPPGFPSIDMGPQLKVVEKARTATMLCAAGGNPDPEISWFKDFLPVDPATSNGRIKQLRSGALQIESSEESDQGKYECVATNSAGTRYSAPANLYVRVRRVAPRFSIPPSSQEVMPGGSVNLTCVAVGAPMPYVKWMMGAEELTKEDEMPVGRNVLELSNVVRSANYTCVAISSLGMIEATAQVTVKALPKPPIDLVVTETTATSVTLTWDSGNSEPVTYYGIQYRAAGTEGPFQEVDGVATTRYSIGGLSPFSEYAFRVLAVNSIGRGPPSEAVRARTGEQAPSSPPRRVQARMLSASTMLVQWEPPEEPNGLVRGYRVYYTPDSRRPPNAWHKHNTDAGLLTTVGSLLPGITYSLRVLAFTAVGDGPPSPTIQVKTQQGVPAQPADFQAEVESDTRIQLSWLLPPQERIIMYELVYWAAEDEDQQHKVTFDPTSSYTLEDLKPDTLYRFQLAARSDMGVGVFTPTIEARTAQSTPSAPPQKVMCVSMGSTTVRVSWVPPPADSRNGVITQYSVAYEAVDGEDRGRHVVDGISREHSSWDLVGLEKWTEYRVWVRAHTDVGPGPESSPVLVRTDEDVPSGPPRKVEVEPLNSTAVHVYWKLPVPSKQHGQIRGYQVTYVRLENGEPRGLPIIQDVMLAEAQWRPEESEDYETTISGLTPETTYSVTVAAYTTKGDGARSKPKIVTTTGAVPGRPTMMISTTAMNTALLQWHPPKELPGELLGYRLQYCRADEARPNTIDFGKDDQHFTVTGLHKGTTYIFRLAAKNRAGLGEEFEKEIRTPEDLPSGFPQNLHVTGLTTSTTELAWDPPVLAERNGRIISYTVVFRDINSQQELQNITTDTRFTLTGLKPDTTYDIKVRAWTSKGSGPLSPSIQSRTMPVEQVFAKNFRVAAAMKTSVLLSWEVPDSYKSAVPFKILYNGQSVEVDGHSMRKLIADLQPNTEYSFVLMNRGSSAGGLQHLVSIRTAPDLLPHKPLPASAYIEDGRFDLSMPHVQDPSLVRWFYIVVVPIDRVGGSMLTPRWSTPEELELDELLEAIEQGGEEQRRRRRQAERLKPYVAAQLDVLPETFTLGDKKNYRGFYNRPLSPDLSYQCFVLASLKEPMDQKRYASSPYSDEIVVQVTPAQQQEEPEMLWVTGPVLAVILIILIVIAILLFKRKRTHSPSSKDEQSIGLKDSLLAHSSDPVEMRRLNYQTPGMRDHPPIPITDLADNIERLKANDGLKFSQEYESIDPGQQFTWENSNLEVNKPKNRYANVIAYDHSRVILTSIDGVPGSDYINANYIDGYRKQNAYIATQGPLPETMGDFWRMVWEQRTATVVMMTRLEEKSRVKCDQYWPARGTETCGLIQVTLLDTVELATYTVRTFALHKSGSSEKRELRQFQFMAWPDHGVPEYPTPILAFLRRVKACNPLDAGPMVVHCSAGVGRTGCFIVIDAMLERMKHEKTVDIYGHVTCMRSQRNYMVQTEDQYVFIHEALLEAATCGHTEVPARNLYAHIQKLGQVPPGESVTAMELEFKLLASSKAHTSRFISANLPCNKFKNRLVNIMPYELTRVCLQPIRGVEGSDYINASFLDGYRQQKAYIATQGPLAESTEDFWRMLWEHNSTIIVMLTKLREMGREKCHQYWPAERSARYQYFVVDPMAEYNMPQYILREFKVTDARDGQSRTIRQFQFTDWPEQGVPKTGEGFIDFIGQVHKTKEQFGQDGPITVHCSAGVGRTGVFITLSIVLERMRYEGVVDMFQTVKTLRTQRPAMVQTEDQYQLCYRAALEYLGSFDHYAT
# In short: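 Cell-free fluorescence enzyme assay with recombinant protein and substrate; product separated by electrophoretic mobility shift. Read 1 h after dosing, single 25 uM duplicate screen, then concentration-response up to 50 uM; loss of signal vs DMSO.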
# [2] = target: human Protein Tyrosine Phosphatase Receptor Type M (PTPRM), PTPRM (gene 5797) (UniProt P28827); assay: NVS_ENZ_hPTPRM: NovaScreen (NVS) Enzymatic Assay for human Protein Tyrosine Phosphatase Receptor Type M (PTPRM) (AID 2283215)
# human Protein Tyrosine Phosphatase Receptor Type M (PTPRM), PTPRM (gene 5797), sequence (P28827 whole entry, looked up): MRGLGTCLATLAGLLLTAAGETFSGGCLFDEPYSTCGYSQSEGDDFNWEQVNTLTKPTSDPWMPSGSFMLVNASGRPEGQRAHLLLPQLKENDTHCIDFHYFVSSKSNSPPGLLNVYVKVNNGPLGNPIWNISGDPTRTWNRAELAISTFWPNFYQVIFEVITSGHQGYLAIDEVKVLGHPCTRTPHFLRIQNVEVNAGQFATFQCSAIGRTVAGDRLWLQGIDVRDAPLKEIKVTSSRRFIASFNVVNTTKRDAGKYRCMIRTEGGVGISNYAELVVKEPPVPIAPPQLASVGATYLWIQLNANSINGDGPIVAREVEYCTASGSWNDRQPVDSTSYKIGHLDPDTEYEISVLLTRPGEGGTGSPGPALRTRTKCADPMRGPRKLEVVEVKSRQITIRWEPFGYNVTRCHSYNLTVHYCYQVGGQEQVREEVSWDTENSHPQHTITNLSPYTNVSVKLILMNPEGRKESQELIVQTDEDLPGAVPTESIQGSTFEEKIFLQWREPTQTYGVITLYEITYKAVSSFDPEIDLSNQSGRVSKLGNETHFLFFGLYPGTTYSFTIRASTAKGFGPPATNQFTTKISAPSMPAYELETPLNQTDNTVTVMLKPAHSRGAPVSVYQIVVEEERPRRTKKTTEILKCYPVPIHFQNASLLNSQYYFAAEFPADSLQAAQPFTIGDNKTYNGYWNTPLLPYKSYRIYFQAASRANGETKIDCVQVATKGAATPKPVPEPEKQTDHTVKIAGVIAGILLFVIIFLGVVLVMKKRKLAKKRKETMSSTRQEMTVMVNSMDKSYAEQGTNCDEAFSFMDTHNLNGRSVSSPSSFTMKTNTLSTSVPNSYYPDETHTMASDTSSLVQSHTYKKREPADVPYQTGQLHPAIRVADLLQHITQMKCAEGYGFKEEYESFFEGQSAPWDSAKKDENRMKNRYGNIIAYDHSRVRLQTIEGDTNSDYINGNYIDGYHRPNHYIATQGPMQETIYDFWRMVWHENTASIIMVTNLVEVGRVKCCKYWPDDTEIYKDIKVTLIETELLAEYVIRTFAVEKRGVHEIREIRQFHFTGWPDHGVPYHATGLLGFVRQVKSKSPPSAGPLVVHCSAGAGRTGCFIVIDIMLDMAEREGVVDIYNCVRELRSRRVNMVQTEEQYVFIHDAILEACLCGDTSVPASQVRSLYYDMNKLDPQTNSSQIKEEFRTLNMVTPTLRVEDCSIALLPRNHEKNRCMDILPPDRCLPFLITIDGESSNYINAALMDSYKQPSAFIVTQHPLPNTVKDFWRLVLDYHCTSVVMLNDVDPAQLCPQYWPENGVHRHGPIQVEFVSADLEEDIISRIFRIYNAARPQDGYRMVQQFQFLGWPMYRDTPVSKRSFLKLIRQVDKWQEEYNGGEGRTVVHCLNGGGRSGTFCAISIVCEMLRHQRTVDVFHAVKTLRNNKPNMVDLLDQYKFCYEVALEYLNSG
# In short: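 Cell-free recombinant PTPRM with fluorogenic substrate; product separated from substrate by electrophoretic mobility shift and read by fluorescence, 1.33 h after dosing. Primary screen single concentration (25 uM) in duplicate; actives retested in concentration series; loss of signal versus DMSO.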
# [3] = target: human Vascular Endothelial Growth Factor Receptor 1 (VEGFR1), FLT1 (gene 2321) (UniProt P17948); assay: NVS_ENZ_hVEGFR1: NovaScreen (NVS) Enzymatic Assay for human Vascular Endothelial Growth Factor Receptor 1 (VEGFR1) (AID 2283226)
# human Vascular Endothelial Growth Factor Receptor 1 (VEGFR1), FLT1 (gene 2321), sequence (P17948 whole entry, looked up): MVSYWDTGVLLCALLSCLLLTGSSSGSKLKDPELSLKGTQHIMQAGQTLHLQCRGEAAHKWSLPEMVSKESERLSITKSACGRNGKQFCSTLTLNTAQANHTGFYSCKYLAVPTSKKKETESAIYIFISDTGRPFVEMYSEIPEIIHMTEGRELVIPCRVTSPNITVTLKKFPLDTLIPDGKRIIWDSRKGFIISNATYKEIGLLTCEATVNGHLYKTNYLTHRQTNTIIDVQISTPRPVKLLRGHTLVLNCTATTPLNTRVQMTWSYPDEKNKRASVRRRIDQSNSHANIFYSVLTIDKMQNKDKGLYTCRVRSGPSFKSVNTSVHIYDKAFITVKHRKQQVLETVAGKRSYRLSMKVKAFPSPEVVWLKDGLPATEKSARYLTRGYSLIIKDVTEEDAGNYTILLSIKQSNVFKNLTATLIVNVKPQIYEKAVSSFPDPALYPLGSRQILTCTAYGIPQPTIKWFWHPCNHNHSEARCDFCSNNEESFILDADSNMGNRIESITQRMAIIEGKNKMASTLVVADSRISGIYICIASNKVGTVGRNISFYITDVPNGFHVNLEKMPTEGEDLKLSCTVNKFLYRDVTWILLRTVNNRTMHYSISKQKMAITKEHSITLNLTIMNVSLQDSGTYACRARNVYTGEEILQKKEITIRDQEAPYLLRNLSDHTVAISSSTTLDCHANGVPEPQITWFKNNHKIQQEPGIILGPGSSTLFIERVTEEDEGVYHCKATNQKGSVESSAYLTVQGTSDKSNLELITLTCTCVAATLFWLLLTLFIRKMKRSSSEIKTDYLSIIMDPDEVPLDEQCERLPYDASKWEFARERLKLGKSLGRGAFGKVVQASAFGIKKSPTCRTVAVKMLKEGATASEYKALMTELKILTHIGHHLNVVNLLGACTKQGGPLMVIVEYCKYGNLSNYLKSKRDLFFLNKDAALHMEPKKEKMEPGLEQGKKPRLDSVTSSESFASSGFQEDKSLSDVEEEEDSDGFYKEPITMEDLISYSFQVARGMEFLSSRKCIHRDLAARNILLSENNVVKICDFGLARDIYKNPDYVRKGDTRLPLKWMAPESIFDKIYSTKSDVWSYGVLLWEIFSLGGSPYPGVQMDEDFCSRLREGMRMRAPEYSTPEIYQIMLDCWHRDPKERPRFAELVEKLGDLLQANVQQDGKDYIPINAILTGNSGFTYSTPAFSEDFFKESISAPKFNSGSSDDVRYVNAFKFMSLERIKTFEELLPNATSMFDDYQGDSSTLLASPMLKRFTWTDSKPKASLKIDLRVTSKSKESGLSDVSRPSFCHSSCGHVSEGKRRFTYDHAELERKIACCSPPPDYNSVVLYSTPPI
# In short: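 Cell-free assay of recombinant human VEGFR1 kinase with substrate, measured 1 h after dosing; fluorescence with electrophoretic mobility-shift separation of substrate and product, referenced to DMSO; primary screen at 25 uM in duplicate, actives then run in concentration series.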
smiles,measurement,setting,value
CN1C(=O)N(c2ccccc2Br)Cc2cnc(Nc3ccc4c(c3)OCC(CO)O4)nc21 (centres undefined),outcome,[1],inactive
Clc1cc(Cl)c2c(c1)N=C1CCCCCN1C2,outcome,[1],inactive
CCN(CC)C(=O)c1cc(S(=O)(=O)Cc2ccccc2)c(N2CCC(c3ccccc3)CC2)cc1N(CC)CCN(C)C,outcome,[2],inactive
Cc1cc2c(cc1C(F)(F)F)N(C(=O)Nc1ccc(Oc3cccnc3C)nc1)CC2,outcome,[3],inactive

# From PubChem BioAssay (EPA / NIEHS)
